Laboratory results reported in PubChem BioAssay (Tox21).
Records with an inconclusive call do not appear. The source made the active and inactive calls. Calls come from the whole dose curve.

Test: qHTS assay to identify small molecule agonists of H2AX - cell viability counter screen (AID 1224847); note: top concentration of the series differs between compounds; nearly all actives have a fitted effect of over 30% in size
Conditions: CHO-K1 viability, CellTiter-Glo luminescence, 3 h; series mostly up to 154 µM
From the text: National Center for Advancing Translational Sciences [NCATS]
NIH Chemical Genomics Center [NCGC]
U.S. Environmental Protection Agency [EPA]
National Institutes of Environmental Health Sciences [NIEHS]
National Toxicology Program [NTP]
U.S. Food and Drug Administration [FDA]
HTRF phospho-H2AX (Ser139) assay (Cisbio Bioassays, US) enables the quantitative detection of the histone variant H2AX when phosphorylated on serine 139. When double-stranded DNA breaks, either by ionizing radiation or endogenous physiological processes, H2AX becomes phosphorylated at Ser139. This phospho-Ser139 serves as a sensitive biomarker for the detection of such breaks, localizing the site of DNA repair. So, HTRF phospho-H2AX Ser139 is a pertinent assay to study genome stability, the cell cycle, DNA repair, and it serves as a biomarker for cancer, and to understand aging. Wild type CHO-K1 cells were used to identify the inducers of Phospho-H2AX Ser 139 from the Tox21 compound collections. Also cytotoxicity of the Tox21 10K compound library against the CHO-K1 cell line was tested by measuring the cell viability using CellTiter-Glo assay (Promega, Madison, WI).
Tox21 Assay Protocol Summary:
The CHO-K1 cells suspended in culture medium containing 10% FBS were dispensed at 1000 cells/ 3 ul/well in 1536-well white wall/solid bottom plates (Greiner Bio-One North America, NC) using a Multidrop Combi (Thermo Fisher Scientific Inc., Waltham, MA). After the assay plates were incubated at 37C overnight, 23 nl of compounds at 15 concentrations (from 5-48 columns) or positive control (from 1 to 4 columns) were transferred to the assay plates using a Pintool station (Wako, San Diego, CA) into each well resulting in a final DMSO concentration of 0.76%. After 3hr incubation at 37C, 3 uL/well CellTiter-Glo luminescent cell viability reagent (Promega Corporation, Madison, WI) was added using a Flying Reagent Dispenser (FRD) (Aurora Discovery, CA). After incubation at room temperature for 30 min, the luminescence intensity was read using a ViewLux plate reader (PerkinElmer, Waltham, MA).
% is set by controls: 0 for no effect and ±100 for the full control effect.

Row | SMILES | activity change, negative = cytotoxicity | outcome
1 | N[C@@H](Cc1ccc(O)cc1)C(=O)O | 5.12% [at 14 µM] (inactive) | –
2 | C[C@H]1[C@@H](c2ccccc2)NC(=O)N1C | – | inactive
3 | O=C(O)c1cc2ccccc2nc1C(=O)O | – | inactive
4 | COC(=O)c1cc(Cl)cc(Cl)c1 | – | inactive
5 | CC(CO)(CO)CO | – | inactive
6 | CO[C@@]1(NC(=O)Cc2cccs2)C(=O)N2C(C(=O)O)=C(COC(N)=O)CS[C@@H]21 | – | inactive
7 | CC(C)c1ccc(C=O)cc1 | – | inactive
8 | CC1(C)[C@H]2CC[C@](C)(C2)[C@H]1O | – | inactive
9 | C=C(C)C1CC=C(C)C(=O)C1 (stereo not given) | – | inactive
10 | Cn1c(=O)c2[nH]c(Br)nc2n(C)c1=O | – | inactive
11 | ONc1ccccc1 | – | inactive
12 | CC1=C(C(=O)O)N2C(=O)[C@@H](NC(=O)[C@H](N)C3=CCC=CC3)[C@H]2SC1 | – | inactive
13 | CCN(CC)CCN | – | inactive
14 | CCCC(=O)Nc1ccc(OCC(O)CNC(C)C)c(C(C)=O)c1 (stereo not given) | – | inactive
15 | CC(C)CO | – | inactive
16 | c1ccc(B(c2ccccc2)c2ccccc2)cc1 | – | inactive
17 | C/C(=C1\CCOC(=O)S1)N(C=O)Cc1cnc(C)nc1N | – | inactive
18 | CCOC(=O)CC1(C)OCC(C)O1 (stereo not given) | – | inactive
19 | CC(=O)CC(=O)OC(C)(C)C | – | inactive
20 | C=CC(=O)CCCCC | – | inactive

Row | SMILES | activity change, negative = cytotoxicity | outcome
21 | OC[C@@H](O)C(O)[C@@H](O)CO (stereo not given in full) | – | inactive
22 | [O-][n+]1cccc(/C(Cl)=N/OC[C@@H](O)CN2CCCCC2)c1 | – | inactive
23 | c1ccc2cnccc2c1 | – | inactive
24 | C#CCN[C@@H]1CCc2ccccc21 | – | inactive
25 | CC(=O)c1cc(C)oc1C | – | inactive
26 | CCCCCc1cccc(=O)o1 | – | inactive
27 | C=Cc1ccc(C(C)(C)C)cc1 | – | inactive
28 | CCOc1cccc(N)c1 | – | inactive
29 | c1ccc2c(CC3=NCCN3)cccc2c1 | – | inactive
30 | C=CCCCCCCCCC(=O)OCCCC | – | inactive
31 | O=C(O)CNC(=O)CNC(=O)CNC(=O)CSC(=O)c1ccccc1 | – | inactive
32 | CC1CC(=O)CC(C)(C)C1 (stereo not given) | – | inactive
33 | C=CC(=O)OCC1CCCO1 (stereo not given) | – | inactive
34 | C=CCSSCCC | – | inactive
35 | O/N=C/C=N/O | – | inactive
36 | CC(O)COC(C)(C)C (stereo not given) | – | inactive
37 | CN1CCOC(c2ccccc2)c2ccccc2C1 (stereo not given) | – | inactive
38 | OCC(O)CN1CCN(c2ccccc2)CC1 (stereo not given) | – | inactive
39 | N[C@@H](CSCCCO)C(=O)O | -1.29% [at 31.6 µM] (inactive) | –
40 | C=C(C)c1cccc(C(C)(C)N=C=O)c1 | – | inactive
